Sampled rows, rich in hits. Any-hit rate of the full collection: about 10%.
HEK293 tox: HEK 293 cell cytotoxicity. Potency, µM (highest dose often 115 µM), usual class: inhibitors. 94,000 compounds, 6.6% hits. HEK 293 viability, ATP luminescence (CellTiter-Glo), 48-72 h; further: nearly all actives have a fitted effect of over 60% in size
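HEK 293 cells seeded at 250 cells/well were exposed to compound for 48 or 72 hr at 37 degree Celsius. Viability taken as ATP content by CellTiter-Glo luminescence.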
NIH3T3 tox: kills NIH 3T3 cells; NIH 3T3 viability, CellTiter-Glo ATP luminescence, 48-72 h; Potency, µM (doses to about 96.7 µM), actives largely listed as inhibitors; 94,000 compounds, 4.3% hits; further: nearly all actives have a fitted effect of over 55% in size
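First NIH 3T3 cells are plated at 400 cells/well; next compound is pinned in; then plates incubate 48 or 72 hr at 37 °C; finally CellTiter-Glo is added and luminescence read after 10 min.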
GPT2 inh: GPT2 alanine aminotransferase inhibition; Q8TD30; Recombinant GPT2, coupled pyruvate oxidase/HRP Amplex Red fluorescence; Potency, µM (titrated, usually from 57.7 µM), actives largely listed as inhibitors; 100,000 compounds, 0.25% hits; AID 1671188; further: nearly all actives have a fitted effect of over 60% in size
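Fluorescence of coupled pyruvate oxidase/HRP/Amplex Red system (50uM Amplex, 30 min, dark) reports pyruvate formed by GPT2. Enzyme reaction: 10ng/uL GPT2, 2mM L-alanine, 250uM a-KG, 30 min room temperature, pH 7.5; 50uM AOA control.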
NPR1 antag: human Npr1 receptor antagonism. P16066. HEK293 hNpr1 GloSensor cGMP, ANP-stimulated luminescence. Potency, µM (top dose mostly 46.3 µM), usual class: inhibitors. 76,000 compounds, 1.6% hits; calls by dose curve; further: nearly all actives have a fitted effect of over 60% in size
Target sequence (P16066 whole entry, looked up): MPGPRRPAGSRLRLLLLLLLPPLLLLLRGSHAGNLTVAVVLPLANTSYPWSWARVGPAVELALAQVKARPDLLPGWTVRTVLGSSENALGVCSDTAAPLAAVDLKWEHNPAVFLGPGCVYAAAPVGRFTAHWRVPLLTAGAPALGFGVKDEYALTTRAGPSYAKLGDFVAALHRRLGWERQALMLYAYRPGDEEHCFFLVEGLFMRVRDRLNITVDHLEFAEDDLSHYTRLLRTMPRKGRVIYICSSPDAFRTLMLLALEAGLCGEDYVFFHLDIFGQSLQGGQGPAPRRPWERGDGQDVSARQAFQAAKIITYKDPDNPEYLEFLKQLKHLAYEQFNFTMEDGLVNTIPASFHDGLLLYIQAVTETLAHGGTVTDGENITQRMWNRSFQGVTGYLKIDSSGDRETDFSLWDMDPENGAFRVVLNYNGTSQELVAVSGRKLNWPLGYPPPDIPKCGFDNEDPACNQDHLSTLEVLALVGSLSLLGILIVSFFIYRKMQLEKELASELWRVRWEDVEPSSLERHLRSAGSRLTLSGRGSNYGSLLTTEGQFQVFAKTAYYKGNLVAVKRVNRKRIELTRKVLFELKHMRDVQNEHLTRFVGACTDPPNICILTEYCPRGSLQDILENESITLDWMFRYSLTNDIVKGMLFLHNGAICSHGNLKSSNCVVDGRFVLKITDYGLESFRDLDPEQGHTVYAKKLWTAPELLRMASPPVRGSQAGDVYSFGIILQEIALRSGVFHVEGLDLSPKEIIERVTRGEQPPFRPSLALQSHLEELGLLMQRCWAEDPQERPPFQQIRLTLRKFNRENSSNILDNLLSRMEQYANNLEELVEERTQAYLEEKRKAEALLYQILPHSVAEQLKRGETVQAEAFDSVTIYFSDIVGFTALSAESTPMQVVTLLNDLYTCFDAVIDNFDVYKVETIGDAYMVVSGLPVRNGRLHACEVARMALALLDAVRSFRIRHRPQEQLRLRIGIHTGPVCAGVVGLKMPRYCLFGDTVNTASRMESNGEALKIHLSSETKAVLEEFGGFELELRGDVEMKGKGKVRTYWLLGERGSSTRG
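Compound pre-incubated 30 min at room temperature on GloSensor-loaded HEK293 cells stably carrying hNpr1 and the pGS-40F cGMP biosensor. Stimulation uses hNppA at 0.1 nM final; luminescence is taken at baseline and 20 min post-agonist.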
FLuc inh-1: Photinus pyralis luciferase inhibition | P08659 | Potency, µM (titrated, usually from 115 µM), most hits filed as inhibitors | purified P. pyralis luciferase, luminescence, biochemical | 76,000 compounds, 2.5% hits; further: nearly all actives have a fitted effect of over 65% in size
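Inhibitors were tested against purified firefly luciferase in a biochemical, low-substrate format (both substrates at 10uM) and luminescence measured with a CCD imager.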
FLuc SDR -ATP: stabilizes firefly luciferase without ATP; shares compounds with FLuc inh-1; Purified FLuc-C-HiBiT, Nano-Glo HiBiT luminescence, no ATP; Potency, µM (titrated, usually from 32.7 µM), most hits filed as activators; 1,300 compounds, 7.8% hits; further: nearly all actives have a fitted effect of over 55% in size
FLuc SDR ATP: binders stabilizing firefly luciferase, plus ATP; shares compounds with FLuc inh-1; purified FLuc-C-HiBiT + ATP, HiBiT complementation luminescence; Potency, µM (series often up to 32.7 µM), most hits filed as activators; 1,300 compounds, 8.7% hits;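 further: signal reports ligand binding via conformational change of the enzyme rather than luciferase catalysis; nearly all actives have a fitted effect of over 55% in size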
FLuc inh-2: inhibitors of firefly luciferase enzymatic activity; purified FLuc-C-HiBiT enzyme, luciferin luminescence; 1,300 compounds, 42% hits; Potency, µM (top dose mostly 32.7 µM), most hits filed as inhibitors; shares compounds with FLuc inh-1; further: nearly all actives have a fitted effect of over 70% in size
Numbers stand for hits; . = inactive; ? = inconclusive; / = no result given; [ ] = dose if it differs, or a comment. Unless noted, the call rests on the fitted dose curve; in most records, active means well fitted curve in the direction sought with a large enough effect; inconclusive means small, poorly fitted or top-dose-only effect, or another doubt; inactive means no such curve, though single readings can be large; an effect the other way counts as inactive or inconclusive.

SMILES	HEK293 tox	NIH3T3 tox	GPT2 inh	NPR1 antag	FLuc inh-1	FLuc SDR -ATP	FLuc SDR ATP	FLuc inh-2
Cc1ccc(CSc2nc(N)cc(N3CCN(CCCO)CC3)n2)cc1	?	?	.	.	.	/	/	/
O=C(Nc1ccccc1-c1nc2ccccc2s1)c1cc(Cl)cc(Cl)c1	/	/	/	/	/	.	.	.
Cc1c(NS(C)(=O)=O)cccc1-c1nc2ccccc2s1	/	/	/	/	/	.	.	?
COc1ccc2nc(-c3ccc(Oc4ccccc4)cc3)sc2c1	/	/	/	/	/	.	?	11µM
Cc1ccc(-n2ncc3c(NC4CCCC4)ncnc32)cc1	/	/	/	/	/	?	?	0.624µM
Cn1ccc2c(C(=O)NCCc3cnc[nH]3)nc(-c3ccc(N4CCOCC4)cc3)cc21	?	?	.	.	1µM	?	?	4.5µM
Fc1ccc2nc([C@H]3CCN(Cc4ccccc4F)C3)[nH]c2c1	?	79µM	.	?	3.2µM	.	.	14µM
O=C(c1ccc(F)cc1)N1CCn2c(nnc2C2CC2)C1	.	.	.	.	.	.	.	.
Cc1cccc(C(=O)Nc2ccc(-c3nc4ccccc4s3)cc2Cl)c1	/	/	/	/	/	.	.	.
CN(C)C(=O)c1ccc(-c2ncc3c(n2)OCCN(Cc2ccccc2)C3=O)cc1	?	.	?	.	.	/	/	/
CCN1c2cc(C(=O)Nc3ccc(Cl)cc3)ccc2C(=O)N2CCCCC21 (stereo not given)	?	?	.	.	.	/	/	/
O=C(NC1CCN(c2ccc3nnc(-c4ccccc4)n3n2)CC1)c1ccc(Cl)nc1	.	.	/	/	/	/	/	/
COc1cc(OC)cc(C(=O)Nc2ccc(-c3nc4ccccc4s3)c(C)c2)c1	/	/	/	/	/	.	.	.
COc1cc(C(=O)NC2CCCN(c3cc(-c4ccc(F)cc4)[nH]n3)C2)cc(OC)c1OC (stereo not given)	?	?	.	.	13µM	.	.	?
Cc1cccc(C)c1OCc1cc(C(=O)N(C)CCCC2CCCC2)no1	?	.	?	.	?	/	/	/
Cc1ccccc1-c1cccc(COc2cnc3c(ccn3CC(=O)O)c2)c1	/	/	/	/	/	.	.	?
COc1ccc(C(=O)Nc2ccc3c(c2)CN(Cc2cccc(OC)c2OC)C(=O)CO3)cc1OC	?	.	.	.	.	/	/	/
COc1ccc(-c2cc(N3CCCC(NC(=O)c4cccc(OC)c4)C3)n[nH]2)cc1 (stereo not given)	25µM	?	?	.	7.1µM	.	.	?
COCCN1CC(CO)C2(CCN(C(=O)c3nccc4ccccc34)CC2)C1 (stereo not given)	?	.	.	.	.	/	/	/
COc1cccc(F)c1-c1ccc2c(n1)c(=O)ncn2Cc1ccccc1	.	?	.	.	.	/	/	/
O=C(CN1C(=O)NC(c2ccccc2Cl)C2=C1COC2=O)NCCc1ccc(Cl)cc1 (stereo not given)	?	?	.	.	.	/	/	/
CC(C)NC(=O)NCCNC(=O)c1ccc(-c2cncnc2)cc1	.	.	/	/	/	/	/	/
Cc1ccc(NC(=O)[C@H]2CN(Cc3ccccc3)C[C@H]2C(=O)O)cc1	.	.	?	.	.	/	/	/
Cc1ccc(-c2nnc(SCc3ccccc3)o2)cc1	/	/	/	/	/	.	.	?
O=C(NCc1ccncc1)c1cc(C2CC2)nc2onc(C3CCCN3)c12 (stereo not given)	.	?	?	/	/	/	/	/
SMILES	HEK293 tox	NIH3T3 tox	GPT2 inh	NPR1 antag	FLuc inh-1	FLuc SDR -ATP	FLuc SDR ATP	FLuc inh-2
Cc1ccc(-c2ncc(C(=O)O)c(-c3ccncc3)n2)cc1	.	.	.	.	.	/	/	/
Cc1cc2c(c(-c3nc4ccccc4s3)c1)OC(CNC(=O)c1occc1C)C2 (stereo not given)	/	/	/	/	/	.	.	?
COc1ccccc1C(=O)N1CCC2(CC1)OC(=O)N(Cc1ccccc1C#N)C2(C)c1ccccc1 (stereo not given)	?	.	.	.	.	/	/	/
COCCNc1cc(-c2ccc3ccccc3n2)c2cc[nH]c2n1	?	?	.	.	10µM	.	.	?
CCc1cccc(NCc2ccccc2-c2nnc(-c3ccccc3Cl)o2)c1	/	/	/	/	/	.	.	.
CSc1ccc(NC(=O)c2ccc3c(c2)N(C)C2CCCN2C3=O)cc1 (stereo not given)	?	.	.	.	14.1µM	.	?	?
CC(C)n1cc2cc(C(=O)Nc3ccc4c(c3)OCCO4)sc2c1	35µM	.	.	?	14µM	.	.	9.9µM
COc1ccc(C(=O)Nc2ccccc2-c2nc3ccccc3s2)cc1OC	/	/	/	/	/	.	.	.
O=C(c1ccccc1F)N1CCCC2(CNc3ncccc3[S+](=O)([O-])N2)C1 (stereo not given)	.	.	/	/	/	/	/	/
O=C(O)[C@@H]1CN(Cc2ccccc2)C[C@@H]1C(=O)N1CCc2ccccc21	.	.	?	.	.	.	.	.
COc1ccc(-n2ncc3c(NC4CCCC4)ncnc32)cc1	/	/	/	/	/	?	?	1.76µM
O=C(NC1CCCCC1)N[C@H]1[C@H](O)[C@@H](N2CCC(Cc3ccccc3)CC2)[C@@H]2OC[C@H]1O2	?	?	.	.	.	/	/	/
O=C(O)c1cccc(-c2noc(-c3ccccc3F)n2)c1	/	/	.	/	/	11µM	0.005µM	0.0062µM
COc1cccc(Nc2cc3c(cn2)CN(Cc2cccnc2)CCN3)c1	?	?	.	.	5µM	?	.	?
COCCNC(=O)C1CCN(Cc2ccccc2-c2cccnc2)CC1	.	.	.	/	/	/	/	/
CC(C)=CCN1C[C@H](NC(=O)CCc2cccs2)C[C@H]1C(=O)NC(C)C	.	.	.	.	.	/	/	/
O=C([C@@H]1C[C@@H](O)[C@H](O)[C@@H]2NC(=S)N(c3ccc4c(c3)OCO4)[C@@H]21)N1CCOCC1	.	.	.	.	5.01µM	.	?	?
CCN1c2cc(C(=O)Nc3ccc(N(C)C)cc3)ccc2C(=O)N2CCCCC21 (stereo not given)	45µM	?	.	.	11µM	.	.	?
CN1CCN(c2ccc(-c3cc4c(ccn4C)c(C(=O)NCCc4ccccn4)n3)cc2)CC1	35µM	20µM	.	.	0.79µM	?	?	2.8µM
CCNc1cc(N2CCC(CCC(=O)Nc3ccc4c(c3)OCCO4)CC2)ncn1	?	?	.	.	7.94µM	.	.	?
Clc1ccc(Nc2ncc(-c3cccnc3)c3c2OCC3)cc1	?	?	.	.	5.01µM	.	.	?
O=C(NC1CCN(c2ccc3nnc(-c4ccccc4)n3n2)CC1)c1ccccc1	?	.	/	/	/	/	/	/
O=C(Nc1ccc(Cl)cc1)Nc1ccc2n(c1=O)C[C@H]1C[C@@H]2CN(C(=O)c2ccc3ccccc3c2)C1	28µM	40µM	.	.	14µM	.	.	?
